# PubChem BioAssay (NCATS)
# A number with no mark means an inactive call. Results filed as inconclusive are left out. Activity calls are given as the source filed them. Unless noted, calls follow the shape of the dose curve; as a rule, active = well fitted curve in the direction sought with a large enough effect; inconclusive = small, poorly fitted or top-dose-only effect, or another doubt; inactive = no such curve, though single readings can be large; an effect the other way counts as inactive or inconclusive.
# Experiments:
# [1] = biological target: Lysosomal acid glucosylceramidase (Homo sapiens) (UniProt P04062); assay: Glucocerebrosidase-p2 (AID 348; in the data active = potency below about 10 µM; also: potency is read from the fitted curve at half-maximal effect); settings: purified GBA, blue fluorogenic substrate, 40 min
# Method in brief: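 Normal human glucocerebrosidase (0.2 nM) with blue fluorogenic substrate (80 uM final) in citrate/phosphate pH 5.9 with 10mM sodium taurocholate, 0.01% tween-20; 40 min RT, NaOH/glycine stop; fluorescence Ex 365/Em 440; AC50 from a titration from 0.6 nM upwards.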
# [2] = AP1 Signaling Pathway (AID 357; active = well fitted curve in either direction with a large enough effect, not every such curve was filed as active;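 also: ME-180 reporter cells stimulated with EGF at its EC50 level; % is scaled to controls: 0 for no effect and ±100 for the full control effect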); settings: ME-180 AP-1-bla reporter, EGF-induced, beta-lactamase ratio, 5 h; at 7.69 µM (top of the series) unless noted
# Method in brief: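 Titration-series screen for positive or negative modulators of EC50 EGF-induced signaling in ME-180 cells carrying an AP-1-driven beta-lactamase reporter. After 5 hours at 37 degrees Celsius, CCF4 460nm/530nm emission ratio gave %Activity; AC50 values derived.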
# [3] = biological target: Cytochrome P450 1A2 (Homo sapiens) (UniProt P05177); assay: p450-cyp1a2 (AID 410; calls by dose curve; also: potency is read from the fitted curve at half-maximal effect;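 as to activity change, negative = inhibition: -100% = full effect of reference inhibitor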); settings: recombinant CYP1A2, luciferin-ME demethylation, luminescence; series mostly up to 57 µM
# Method in brief: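 20nM CYP1A2, 100uM Luciferin-ME (=Km), 100mM KPO4; cpd 10 min RT; +NADPH regen, 60 min RT; stop/detect 20 min; luminescence. Normalized to furafylline 57 uM = full inhibition.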
# [4] = NFAT Signaling Pathway (AID 444; active = well fitted curve in either direction with a large enough effect, not every such curve was filed as active;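 also: carbachol stimulus at about its EC50 of 1 µM final; % is scaled to controls: 0 for no effect and ±100 for the full control effect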); settings: Jurkat NFAT-bla M1, carbachol, beta-lactamase ratio, 5 h; at 7.69 µM (top of the series) unless noted
# Method in brief: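 Jurkat cells carrying an NFAT-driven β-lactamase reporter and co-transfected muscarinic M1 receptor were treated with compound plus carbachol (1 uM final, an EC50 level) for 5 h at 37 °C. CCF4 loading followed for 1 h at RT; 460/530 nm ratio gave %activity.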
# [5] = Stat Signaling Pathway (AID 446; active = well fitted curve in either direction with a large enough effect, not every such curve was filed as active;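 also: ME-180 cervical cancer cells given 40 pM IL-6 alongside compound; SIE-controlled beta-lactamase reporter measured as 460/530 nm FRET emission ratio; % is scaled to controls: 0 for no effect and ±100 for the full control effect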); settings: ME-180 (cervical carcinoma) SIE beta-lactamase reporter, IL-6 stimulated, 5 h; at 7.69 µM (top of the series) unless noted
# Method in brief: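 Compound effects on IL-6-induced STAT reporter activity were measured in ME-180 cells. After overnight culture, cells were co-treated with 40 pM IL-6 for 5 hrs before beta-lactamase substrate loading at room temperature.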
# [6] = biological target: Glucocorticoid receptor (Homo sapiens) (UniProt P04150); assay: GR-GFP Redistribution (AID 450;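 active = compounds whose dose series gives a full or clear partial fitted curve of increased nuclear translocation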; also: potency is read from the fitted curve at half-maximal effect); settings: U2OS GR-GFP nuclear translocation, laser cytometry, 2 h
# [7] = biological target: Glucocorticoid receptor (Homo sapiens) (UniProt P04150); assay: GR-EFC Redistribution (AID 451; calls by dose curve; also: potency is read from the fitted curve at half-maximal effect); settings: CHO-K1 GR-EFC translocation, beta-gal luminescence, 2 h
# Method in brief: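 CHO-K1 cells stably expressing nuclear-localized β-gal enzyme acceptor and GR fused C-terminally to the enzyme donor fragment; ligand-driven nuclear translocation restores β-gal by complementation. Compounds titrated up to 46 uM final, 2 h at 37 °C; luminescence read.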
# [8] = biological target: Mitogen-activated protein kinase 10 (Mus musculus) (UniProt Q61831); assay: JNK3 AlphaScreen Assay (AID 530; active = well fitted curve in either direction with a large enough effect, not every such curve was filed as active;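 also: kinase came from lysate of stimulated human HepG2 cells; signal reports phosphorylation of biotinylated GST-cJun 1-79 at Ser73 with 10 µM ATP; % is scaled to controls: 0 for no effect and ±100 for the full control effect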); settings: JNK3 lysate, c-Jun phosphorylation; series mostly up to 57.1 µM
# Method in brief: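 Biotinylated GST-cJun(1-79) served as substrate for JNK3 in HepG2 lysates stimulated with IL-1beta and TNF-alpha. ATP was 10 uM final, pH 7.6. Ser73 phosphorylation was quantified by AlphaScreen (680 nm excitation).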
# [9] = biological target: 3',5'-cyclic-AMP phosphodiesterase 4B (Homo sapiens) (UniProt Q07343); assay: qHTS Assay for Inhibitors of PDE-IV (AID 607; active = well fitted activation curve with a large enough effect in the main read-out, with a control signal flat, not every such curve was filed as active; also: potency is read from the fitted curve at half-maximal effect); settings: HEK293 ACTOne CNG channel cells, membrane potential fluorescence; series mostly up to 22.9 µM
# Method in brief: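 ACTOne HEK293 cells carry a modified cAMP-gated CNG channel and express endogenous PDE4; plated 1000 cells/well, compounds up to 22.9 uM final. Membrane-potential dye fluorescence (ex 535/em 590) was read; parental cells received 10 uM forskolin + 100 uM RO 20-1724.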
# [10] = biological target: Cytochrome P450 3A4 (Homo sapiens) (UniProt P08684); assay: qHTS Assay for Inhibitors and Substrates of Cytochrome P450 3A4 (AID 884); settings: recombinant CYP3A4, Luciferin-PPXE luminescence; series mostly up to 57.1 µM; also: potency is read from the fitted curve at half-maximal effect; nearly all actives have a fitted effect of over 50% in size
# Method in brief: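 Luminescent readout of luciferin produced by CYP3A4 (20 nM) dealkylation of Luciferin-PPXE, 25 uM (its KM). NADPH-driven reaction ran 60 min at RT after 10 min compound preincubation; data scaled to 57 uM ketoconazole as 100% inhibition.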
# [11] = biological target: Cytochrome P450 3A4 (Homo sapiens) (UniProt P08684); assay: qHTS Assay for Activators of Cytochrome P450 3A4 (AID 885); settings: recombinant CYP3A4, Luciferin-PPXE luminescence, 60 min; series mostly up to 57.1 µM; also: nearly all actives have a fitted effect of over 65% in size
# Method in brief: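 CYP3A4 activity: Luciferin-PPXE O-dealkylation, 25uM substrate, 200mM KPO4, RT throughout. Read-out is luciferase luminescence; higher values reflect activation.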
# [12] = biological target: Dual specificity protein kinase CLK4 (Homo sapiens) (UniProt Q9HAZ1); assay: qHTS Assay for Inhibitors of CDC-like Kinase 4 (Kinase-Glo Assay) (AID 1770); settings: recombinant Clk4, Kinase-Glo ATP depletion luminescence; series mostly up to 66.7 µM; also: nearly all actives have a fitted effect of over 65% in size; also: potency is read from the fitted curve at half-maximal effect
# Method in brief: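 Readout: Kinase-Glo luminescence from ATP left after a 4.5 h room-temperature reaction of 25 nM Clk4 with 100 uM RS peptide and 1 uM ATP (final). Buffer: 25 mM Tris pH 7.5, 10 mM MgCl2.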
# [13] = biological target: Dual specificity protein kinase CLK4 (Homo sapiens) (UniProt Q9HAZ1); assay: qHTS Assay for Inhibitors of CDC-like Kinase 4 (ADP-Glo Assay) (AID 1771); settings: recombinant CLK4, ADP-Glo luminescence; series mostly up to 80 µM; also: nearly all actives have a fitted effect of over 70% in size; also: potency is read from the fitted curve at half-maximal effect
# Method in brief: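 25 nM Clk4, 100 uM RS peptide, 1 uM ATP (final); 2 mM MgCl2, 0.5 mM EGTA, 2.5 mM DTT, 0.01% Triton X-100; 1 hr RT. ADP-Glo readout: ATP depletion 45 min, conversion/luciferase 30 min, luminescence.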
# [14] = biological target: Dual specificity protein kinase CLK4 (Homo sapiens) (UniProt Q9HAZ1); assay: qHTS Assay for Inhibitors of CDC-like Kinase 4 (ADP-FP Assay) (AID 1795); settings: Transcreener ADP fluorescence polarization; series mostly up to 50 µM; also: nearly all actives have a fitted effect of over 60% in size; also: potency is read from the fitted curve at half-maximal effect
# Method in brief: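 FP readout: Orange Transcreener ADP2 tracer (4 nM) plus ADP antibody, read after 30 min at room temperature. Kinase step: 6.25 nM Clk4, 100 uM RS peptide, 1 uM ATP, pH 7.5, 1 h.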
# [15] = biological target: Ubiquitin carboxyl-terminal hydrolase 1 (Homo sapiens) (UniProt O94782); assay: Inhibitors of USP1/UAF1: Pilot qHTS (AID 504865); settings: purified USP1/UAF1, Ub-rhodamine cleavage fluorescence; series mostly up to 54.9 µM;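 also: rhodamine fluorescence freed from ubiquitin-rhodamine substrate followed over time; top concentration of the series differs between compounds; % is scaled to controls: 0 for no effect and ±100 for the full control effect; nearly all actives have a fitted effect of over 35% in size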
# Method in brief: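 1nM USP1/UAF1 + cpd, 15 min RT; start w/ Ub-Rho 150nM final; kinetic FL 480/540 nm, 6 reads q60 s. Buffer 50mM HEPES pH 7.8, 0.5mM EDTA, 1mM TCEP, 0.01% Tween-20, 0.1 mg/ml BSA.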
# [16] = Primary qHTS for small molecule stabilizers of the endoplasmic reticulum resident proteome: Secreted ER Calcium Modulated Protein (SERCaMP) assay (AID 1508630); settings: SH-SY5Y GLuc-SERCaMP (Gaussia luciferase released on ER calcium loss) secretion, thapsigargin, luminescence; series mostly up to 38.4 µM; also: % is scaled to controls: 0 for no effect and ±100 for the full control effect
# Method in brief: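 The SH-SY5Y reporter protocol was run at 3 concentrations up to 38.3 uM (primary) or 11 concentrations (follow-up): 16 h compound, 100 nM thapsigargin for 4 h, then extracellular luciferase luminescence.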
# [17] = biological target: Cytochrome P450 2C9 (Homo sapiens) (UniProt P11712); assay: qHTS Assay for Inhibitors and Substrates of Cytochrome P450 2C9 (AID 883); settings: recombinant CYP2C9, luciferin-H luminescence, 60 min; series mostly up to 57.1 µM; also: % is scaled to controls: 0 for no effect and ±100 for the full control effect; nearly all actives have a fitted effect of over 60% in size
# Method in brief: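 CYP2C9 deoxyluciferin hydroxylation, 37C, 60 min with NADPH regeneration; 10nM enzyme, 100uM Luciferin-H (KM). Glo detection reagent stopped reaction; luminescence normalized to sulphaphenazole (57uM) full inhibition.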
# Cytochrome P450 3A4 (Homo sapiens), sequence (P08684 whole entry, looked up): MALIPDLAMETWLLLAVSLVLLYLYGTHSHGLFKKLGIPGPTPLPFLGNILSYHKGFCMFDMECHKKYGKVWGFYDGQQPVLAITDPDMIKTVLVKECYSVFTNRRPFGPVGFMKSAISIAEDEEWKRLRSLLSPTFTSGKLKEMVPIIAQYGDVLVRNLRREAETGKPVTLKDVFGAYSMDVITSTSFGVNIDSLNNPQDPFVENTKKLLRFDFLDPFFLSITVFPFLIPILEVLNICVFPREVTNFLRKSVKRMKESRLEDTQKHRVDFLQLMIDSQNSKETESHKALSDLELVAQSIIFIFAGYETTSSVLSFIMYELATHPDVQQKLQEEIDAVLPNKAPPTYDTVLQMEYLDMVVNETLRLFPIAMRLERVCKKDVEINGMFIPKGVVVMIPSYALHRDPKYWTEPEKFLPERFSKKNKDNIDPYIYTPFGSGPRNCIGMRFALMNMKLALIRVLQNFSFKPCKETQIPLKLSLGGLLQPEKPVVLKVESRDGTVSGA
# Glucocorticoid receptor (Homo sapiens), sequence (P04150 whole entry, looked up, the tested form may be a part): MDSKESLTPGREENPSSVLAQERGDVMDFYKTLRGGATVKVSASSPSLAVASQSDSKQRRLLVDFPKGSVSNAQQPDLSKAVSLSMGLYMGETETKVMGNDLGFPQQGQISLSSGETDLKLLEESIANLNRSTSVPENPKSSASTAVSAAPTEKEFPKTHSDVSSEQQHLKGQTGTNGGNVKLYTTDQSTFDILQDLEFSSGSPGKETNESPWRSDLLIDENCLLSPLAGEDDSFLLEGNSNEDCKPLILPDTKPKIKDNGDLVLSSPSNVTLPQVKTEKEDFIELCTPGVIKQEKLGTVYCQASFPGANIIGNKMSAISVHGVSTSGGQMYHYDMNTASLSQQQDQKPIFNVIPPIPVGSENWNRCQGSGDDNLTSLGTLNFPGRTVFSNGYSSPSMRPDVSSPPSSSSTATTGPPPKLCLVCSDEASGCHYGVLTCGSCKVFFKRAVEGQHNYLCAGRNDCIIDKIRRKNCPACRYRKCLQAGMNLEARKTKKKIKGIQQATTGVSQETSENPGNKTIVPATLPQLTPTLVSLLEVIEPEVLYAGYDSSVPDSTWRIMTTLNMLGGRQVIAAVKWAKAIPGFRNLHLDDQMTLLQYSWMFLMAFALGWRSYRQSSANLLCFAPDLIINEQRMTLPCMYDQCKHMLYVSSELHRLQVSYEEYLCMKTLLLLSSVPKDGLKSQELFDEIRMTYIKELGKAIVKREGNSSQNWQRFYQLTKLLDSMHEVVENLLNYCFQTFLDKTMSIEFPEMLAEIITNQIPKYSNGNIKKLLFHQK
# Cytochrome P450 1A2 (Homo sapiens), sequence (P05177 whole entry, looked up): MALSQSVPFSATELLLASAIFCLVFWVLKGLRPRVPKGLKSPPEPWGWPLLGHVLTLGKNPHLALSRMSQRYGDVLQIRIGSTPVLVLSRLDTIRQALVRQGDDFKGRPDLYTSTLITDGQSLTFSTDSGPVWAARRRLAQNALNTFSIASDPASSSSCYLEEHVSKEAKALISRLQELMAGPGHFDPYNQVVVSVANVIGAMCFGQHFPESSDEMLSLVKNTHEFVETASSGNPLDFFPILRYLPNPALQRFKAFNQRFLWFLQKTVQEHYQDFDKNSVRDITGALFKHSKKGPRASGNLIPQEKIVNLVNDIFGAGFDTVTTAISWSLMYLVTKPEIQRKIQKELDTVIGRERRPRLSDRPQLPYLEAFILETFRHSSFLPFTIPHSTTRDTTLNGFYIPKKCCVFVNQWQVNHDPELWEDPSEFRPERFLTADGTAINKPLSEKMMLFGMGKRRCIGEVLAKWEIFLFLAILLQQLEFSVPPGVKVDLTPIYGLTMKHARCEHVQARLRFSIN
# Dual specificity protein kinase CLK4 (Homo sapiens), sequence (Q9HAZ1 whole entry, looked up): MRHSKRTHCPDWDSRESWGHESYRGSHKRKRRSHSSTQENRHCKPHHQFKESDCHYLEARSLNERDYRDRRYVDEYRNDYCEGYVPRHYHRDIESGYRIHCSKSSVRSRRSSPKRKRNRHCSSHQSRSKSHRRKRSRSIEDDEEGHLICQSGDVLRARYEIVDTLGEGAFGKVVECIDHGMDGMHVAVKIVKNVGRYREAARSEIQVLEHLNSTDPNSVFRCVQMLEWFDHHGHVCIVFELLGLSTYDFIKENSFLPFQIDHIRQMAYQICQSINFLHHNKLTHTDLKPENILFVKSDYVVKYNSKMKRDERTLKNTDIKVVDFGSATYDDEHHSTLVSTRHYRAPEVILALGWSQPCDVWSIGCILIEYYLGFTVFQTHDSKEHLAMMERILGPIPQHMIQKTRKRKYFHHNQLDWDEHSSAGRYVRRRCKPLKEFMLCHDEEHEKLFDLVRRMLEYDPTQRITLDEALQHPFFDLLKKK
# 3',5'-cyclic-AMP phosphodiesterase 4B (Homo sapiens), sequence (Q07343 whole entry, looked up): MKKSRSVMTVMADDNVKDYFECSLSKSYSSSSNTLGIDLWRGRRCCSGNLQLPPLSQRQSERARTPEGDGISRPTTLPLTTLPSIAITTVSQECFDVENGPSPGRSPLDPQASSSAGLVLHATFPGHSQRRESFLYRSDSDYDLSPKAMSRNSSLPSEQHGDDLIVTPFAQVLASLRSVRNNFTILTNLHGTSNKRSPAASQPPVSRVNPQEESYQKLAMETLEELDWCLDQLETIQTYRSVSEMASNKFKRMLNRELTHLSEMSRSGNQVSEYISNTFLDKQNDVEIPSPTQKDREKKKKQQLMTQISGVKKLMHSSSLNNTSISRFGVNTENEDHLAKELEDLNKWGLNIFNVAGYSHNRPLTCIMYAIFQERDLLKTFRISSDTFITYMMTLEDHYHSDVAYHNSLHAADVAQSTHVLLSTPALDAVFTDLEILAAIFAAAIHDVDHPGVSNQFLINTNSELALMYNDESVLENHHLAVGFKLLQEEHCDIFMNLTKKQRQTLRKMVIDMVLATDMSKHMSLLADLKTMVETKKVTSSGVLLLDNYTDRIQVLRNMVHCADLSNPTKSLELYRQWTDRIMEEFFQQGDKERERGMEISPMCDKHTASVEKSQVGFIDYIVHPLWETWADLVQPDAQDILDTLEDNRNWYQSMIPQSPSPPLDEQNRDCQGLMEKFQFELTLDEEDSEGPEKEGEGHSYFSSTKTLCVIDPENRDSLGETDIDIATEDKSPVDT
# Lysosomal acid glucosylceramidase (Homo sapiens), sequence (P04062 whole entry, looked up): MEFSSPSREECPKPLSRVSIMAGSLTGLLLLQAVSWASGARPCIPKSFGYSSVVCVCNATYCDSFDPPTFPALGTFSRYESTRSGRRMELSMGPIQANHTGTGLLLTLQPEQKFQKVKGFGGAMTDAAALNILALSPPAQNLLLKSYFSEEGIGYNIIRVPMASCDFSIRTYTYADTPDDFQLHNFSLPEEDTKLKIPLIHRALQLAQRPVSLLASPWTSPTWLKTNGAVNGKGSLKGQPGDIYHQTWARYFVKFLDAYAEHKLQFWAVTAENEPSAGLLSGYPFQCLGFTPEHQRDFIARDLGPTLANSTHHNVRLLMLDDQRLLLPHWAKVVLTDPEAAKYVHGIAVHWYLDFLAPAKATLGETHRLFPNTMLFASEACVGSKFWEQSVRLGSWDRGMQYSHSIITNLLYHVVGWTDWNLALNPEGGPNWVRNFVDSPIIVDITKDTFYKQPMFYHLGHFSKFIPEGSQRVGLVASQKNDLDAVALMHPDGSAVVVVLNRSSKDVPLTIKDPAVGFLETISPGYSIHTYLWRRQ
# Ubiquitin carboxyl-terminal hydrolase 1 (Homo sapiens), sequence (O94782 whole entry, looked up): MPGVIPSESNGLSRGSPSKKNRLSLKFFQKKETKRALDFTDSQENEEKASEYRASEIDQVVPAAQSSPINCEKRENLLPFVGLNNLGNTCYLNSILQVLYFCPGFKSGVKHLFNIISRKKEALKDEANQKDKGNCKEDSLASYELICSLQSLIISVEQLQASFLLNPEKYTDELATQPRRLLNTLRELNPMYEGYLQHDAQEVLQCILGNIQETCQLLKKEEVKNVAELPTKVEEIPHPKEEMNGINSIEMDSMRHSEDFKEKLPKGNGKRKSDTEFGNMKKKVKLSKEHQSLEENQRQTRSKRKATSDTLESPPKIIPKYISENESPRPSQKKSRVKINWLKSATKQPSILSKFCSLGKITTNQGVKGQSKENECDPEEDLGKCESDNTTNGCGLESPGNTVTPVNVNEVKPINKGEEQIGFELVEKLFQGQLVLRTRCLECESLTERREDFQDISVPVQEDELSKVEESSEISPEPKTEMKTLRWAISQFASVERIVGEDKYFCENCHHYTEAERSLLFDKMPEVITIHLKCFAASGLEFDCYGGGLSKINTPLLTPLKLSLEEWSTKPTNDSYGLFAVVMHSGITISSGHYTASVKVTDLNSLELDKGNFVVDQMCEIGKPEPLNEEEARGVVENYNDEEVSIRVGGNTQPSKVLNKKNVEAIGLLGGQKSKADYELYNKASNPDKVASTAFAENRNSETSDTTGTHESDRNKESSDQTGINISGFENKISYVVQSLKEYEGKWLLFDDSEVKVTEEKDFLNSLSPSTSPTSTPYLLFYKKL
# Cytochrome P450 2C9 (Homo sapiens), sequence (P11712 whole entry, looked up): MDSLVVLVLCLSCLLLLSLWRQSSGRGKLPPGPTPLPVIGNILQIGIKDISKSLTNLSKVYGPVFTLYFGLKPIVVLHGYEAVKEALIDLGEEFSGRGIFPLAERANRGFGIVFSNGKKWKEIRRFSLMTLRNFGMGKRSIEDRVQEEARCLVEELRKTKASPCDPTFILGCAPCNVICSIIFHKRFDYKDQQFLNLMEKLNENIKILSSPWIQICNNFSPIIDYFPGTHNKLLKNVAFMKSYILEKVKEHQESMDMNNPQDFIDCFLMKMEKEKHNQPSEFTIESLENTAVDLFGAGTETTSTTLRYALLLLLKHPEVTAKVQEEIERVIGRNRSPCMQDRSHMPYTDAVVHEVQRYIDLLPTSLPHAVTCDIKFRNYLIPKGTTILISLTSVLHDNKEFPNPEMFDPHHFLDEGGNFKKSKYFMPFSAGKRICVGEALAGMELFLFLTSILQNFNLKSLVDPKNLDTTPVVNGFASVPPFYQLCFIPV
Compound,Potency [1] [µM],"activity change, negative = inhibition [2] [%]",Potency [3],"activity change, negative = inhibition [4] [%]","activity, negative = inhibition [5] [%]",Potency [6] [µM],Potency [7] [µM],Potency [8],Potency [9],Potency [10],Potency [11],Potency [12],Potency [13],Potency [14],Potency [15],outcome [16],Potency [17]
CNc1ncncc1-c1ccccc1C,> 11.4,7.16,12.6 µM (active),9.64,2.49,> 46,> 46,inactive,inactive,0.631 µM (active),inactive,inactive,inactive,inactive,inactive,inactive,
COCCn1c(=O)c(-c2ccccc2)nc2cncnc21,> 11.4,-9.61,0.794 µM (active),-5.89,-10.2,> 9.22,> 46,inactive,inactive,,,inactive,inactive,inactive,inactive,inactive,
COc1ccc(Oc2ncc3nc(-c4cn(C)c5ccccc45)c(=O)n(C)c3n2)cc1,> 11.4,-24.2,inactive,-8.09,1.51,> 9.22,> 46,inactive,inactive,,inactive,inactive,inactive,inactive,inactive,inactive,inactive
COCCn1c(=O)c(-c2cccc(C#N)c2)nc2cnc(Oc3ccc(OC)cc3)nc21,> 11.4,-21.9,12.6 µM (active),7,-15,> 9.22,> 46,inactive,inactive,2.51 µM (active),inactive,inactive,inactive,inactive,inactive,inactive,
COc1ccc(CNc2cc(-c3cccnc3)ncn2)c(OC)c1,> 11.4,-14.6,1.26 µM (active),10.5,2.95,> 46,> 46,inactive,inactive,1.58 µM (active),inactive,8.91 µM (active),8.91 µM (active),10 µM (active),inactive,inactive,
COc1ncc2nc(-c3ccc(F)cc3)c(=O)n(Cc3ccc(F)cc3)c2n1,> 11.4,1.72,1.58 µM (active),-1.74,-13.2,> 9.22,> 46,inactive,inactive,3.16 µM (active),inactive,inactive,inactive,inactive,inactive,inactive,
Cc1nc2cnc(N(C)C)nc2n(-c2ccccc2)c1=O,> 11.4,-7.75,2 µM (active),9.3,-16.5,> 46,> 46,inactive,inactive,,,inactive,inactive,inactive,inactive,inactive,
c1cncc(-c2cc(-n3ccnc3)ncn2)c1,> 11.4,-4.01,0.1 µM (active),4.07,14.8,> 46,> 46,inactive,inactive,1.58 µM (active),inactive,0.794 µM (active),0.708 µM (active),0.501 µM (active),inactive,inactive,
O=c1cnc2cnc(Oc3ccccc3)nc2n1C1CC1,> 11.4,-14,7.94 µM (active),-5.78,-13.1,> 9.22,> 46,inactive,inactive,,,inactive,inactive,inactive,inactive,inactive,
COc1cccc(Cn2c(=O)c(-c3ccc(Cl)cc3)nc3cnc(OC)nc32)c1,> 11.4,-15.4,3.98 µM (active),8.55,4.34,> 9.22,> 46,inactive,,,,inactive,inactive,inactive,inactive,inactive,
CCNc1ncc2nc(-c3cn(C)c4ccccc34)c(=O)n(Cc3cccs3)c2n1,> 11.4,-13.1,6.31 µM (active),8.06,23.5,> 9.22,> 46,inactive,inactive,,,inactive,inactive,inactive,inactive,inactive,
COc1ncc2ncc(=O)n(C3CC3)c2n1,> 11.4,-1.23,10 µM (active),-8.58,6.59,> 9.22,> 46,inactive,1.58 µM (active),,,inactive,inactive,inactive,inactive,inactive,
